“And” between values parts separate entries of the source, which are not always exact repeats. Identical values can stand only once. Inconclusive results are not listed. Where a call stands in place of a potency, no number is given. Unmarked numbers belong to inactive results. The source made the active and inactive calls. Calls come from the whole dose curve; as a rule, active = well fitted curve in the direction sought with a large enough effect in the repeat runs; inconclusive = weak or mixed curves; inactive = no such curve, though single readings can be large; an effect the other way counts as inactive or inconclusive.
Experiments:
[1] = qHTS RealTime-Glo MT Cell Viability Assay in HepG2 cells - 40 hour (AID 1224870); note: nearly all actives have a fitted effect of over 50% in size
In short: (§1)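 Real-time viability: cells seeded at 600 per well together with NanoLuc and cell-permeant prosubstrate, compounds added after 5 h incubation. Luminescence tracked at 0, 8, 16, 24, 32 and 40 h of exposure.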

[2] = A CellTox Green Cytotoxicity Assay to monitor cytotoxicity in HEK293 cells - 40 hour (AID 1224871); note: nearly all actives have a fitted effect of over 45% in size; note: potency is the fitted concentration of half-maximal effect
In short: (§2)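 HEK293 cells premixed with CellTox Green dye were seeded at 600 cells/well and left 5 h at 37 C/5% CO2 before pin transfer of 23 nL compound in DMSO. Fluorescence from dye bound to dead-cell DNA was read during 40 h treatment.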

[3] = qHTS RealTime-Glo MT Cell Viability Assay in HepG2 cells - 8 hour (AID 1224873); note: nearly all actives have a fitted effect of over 55% in size
In short: as §1

[4] = qHTS RealTime-Glo MT Cell Viability Assay in HEK293 cells - 40 hour (AID 1224874); conditions: RealTime-Glo luminescence; max response: hits give low values; note: nearly all actives have a fitted effect of over 50% in size; note: potency is the fitted concentration of half-maximal effect
In short: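 HEK293 cells mixed with RealTime-Glo reagents (NanoLuc plus cell-permeant prosubstrate) at 600 cells/well, preincubated 5 h at 37 C/5% CO2, then given 23 nL compound in DMSO. Nonlytic luminescence from viable cells was read at 0, 8, 16, 24, 32 and 40 h.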

[5] = A CellTox Green Cytotoxicity Assay to monitor cytotoxicity in HEK293 cells - 24 hour (AID 1224875); note: nearly all actives have a fitted effect of over 45% in size; note: potency is the fitted concentration of half-maximal effect
In short: as §2

[6] = qHTS RealTime-Glo MT Cell Viability Assay in HepG2 cells - 32 hour (AID 1224877); note: nearly all actives have a fitted effect of over 55% in size
In short: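 Luminescence read-out: viable HepG2 cells reduce a prosubstrate to a NanoLuc substrate, giving a signal proportional to live cell number. Reads taken at 0, 8, 16, 24, 32 and 40 h of compound exposure at 37 C.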

[7] = A CellTox Green Cytotoxicity Assay to monitor cytotoxicity in HepG2 cells - 24 hour (AID 1224878); note: nearly all actives have a fitted effect of over 45% in size; note: potency is the fitted concentration of half-maximal effect
In short: (§3)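 HepG2 cells were seeded together with the CellTox Green dye at 600 cells/well, left 5 h at 37 C/5% CO2, then given compounds in DMSO. Fluorescence from dye bound to dead-cell DNA was read repeatedly over 40 h of treatment at 37 C.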

[8] = A CellTox Green Cytotoxicity Assay to monitor cytotoxicity in HepG2 cells - 40 hour (AID 1224879); note: nearly all actives have a fitted effect of over 40% in size; note: potency is the fitted concentration of half-maximal effect
In short: as §3

[9] = A CellTox Green Cytotoxicity Assay to monitor cytotoxicity in HepG2 cells - 16 hour (AID 1224876); note: nearly all actives have a fitted effect of over 45% in size
In short: as §3

[10] = qHTS RealTime-Glo MT Cell Viability Assay in HEK293 cells - 16 hour (AID 1224872); note: nearly all actives have a fitted effect of over 50% in size; note: potency is the fitted concentration of half-maximal effect
In short: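 Nonlytic real-time viability readout: viable cells convert prosubstrate to NanoLuc substrate, giving luminescence proportional to live cell number. HEK293, 600 cells/well, compound added after 5 h, continuous culture at 37 C.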

Row | SMILES | Potency [1] | Potency [2] | Potency [3] | max response [4] | Potency [5] | Potency [6] | Potency [7] | Potency [8] | Potency [9] | Potency [4] | Potency [10]
1 | CCCCCCCCCCC=CC1CC(=O)OC1=O (stereo unspecified) | inactive | inactive | inactive | 0.806% and -0.583% | inactive | inactive | inactive | inactive | – | – | –
2 | Nc1c(S(=O)(=O)O)cc(Br)c2c1C(=O)c1ccccc1C2=O | inactive | inactive | inactive | 0.275% and -15.6% | inactive | inactive | inactive | inactive | inactive | – | –
3 | CCCCC(CC)C(=O)OCCOCCOCCOC(=O)C(CC)CCCC (stereo unspecified) | inactive | inactive | inactive | -28.2% | inactive | inactive | inactive | inactive | – | – | –
4 | C/C=C(C)/C=C/C=C(C)C | inactive | inactive | inactive | -28.6% and 16.8% | inactive | inactive | inactive | inactive | – | – | –
5 | Cc1ccc(C)c(C)c1 | inactive | inactive | inactive | 7.97% and 2.35% | inactive | inactive | inactive | inactive | – | – | –
6 | Cc1cc(O)c2c(c1)C(=O)c1cc(O)cc(O)c1C2=O | inactive | inactive | inactive | – | inactive | inactive | inactive | inactive | – | – | –
7 | ClC1=C(Cl)C(Cl)(Cl)C(Cl)=C1Cl | inactive | 12.4 µM (active) and 34.7 µM (active) | inactive | – | 38.9 µM (active) | inactive | inactive | 22 µM (active) | – | 34.9 µM (active) | –
8 | O=S(=O)(O)CCS | inactive | inactive | inactive | 0.917% and -2.58% | inactive | inactive | inactive | inactive | – | – | –
9 | O=C1N=C(O)CN1/N=C/c1ccc(-c2ccc([N+](=O)[O-])cc2)o1 | inactive | inactive | inactive | -2.04% | inactive | inactive | inactive | inactive | inactive | – | –
10 | O=[N+]([O-])C(CO)(CO)CO | inactive | inactive | inactive | 10.8% | inactive | inactive | inactive | inactive | inactive | – | –
11 | C=C1C2CCC(C2)C1(C)C (stereo unspecified) | inactive | inactive | inactive | -3.35% and 5.02% | inactive | inactive | inactive | inactive | – | – | –
12 | O=S(=O)(O)c1cc(S(=O)(=O)O)c2c(N=Nc3ccccc3)c(O)ccc2c1 | inactive | inactive | inactive | -20.2% | inactive | inactive | inactive | inactive | inactive | – | –
13 | CCCCCCCCCC(=O)O | inactive | inactive | inactive | 7.81% and 12.5% | inactive | inactive | inactive | inactive | inactive | – | –
14 | C=C1CC[C@H](O)CC1=C/C=C1\CCC[C@]2(C)[C@@H]([C@H](C)/C=C/[C@H](C)C(C)C)CC[C@@H]12 | inactive | inactive | inactive | – | inactive | inactive | inactive | inactive | – | 48.5 µM (active) and 49 µM (active) | –
15 | CC(C)n1c(/C=C/[C@@H](O)C[C@@H](O)CC(=O)O)c(-c2ccc(F)cc2)c2ccccc21 | inactive | inactive | inactive | -22.2% and 0.258% | inactive | inactive | 6.17 µM (active) and 10.7 µM (active) | 4.36 µM (active) and 9.52 µM (active) | inactive | – | –
16 | CCOC(=O)/C=C\C(=O)OCC | inactive | inactive | inactive | 0.421% and 21.2% | inactive | inactive | inactive | inactive | inactive | – | –
17 | Cc1cc(NS(=O)(=O)c2ccc(N)cc2)no1 | inactive | inactive | inactive | 3.11% and 0.646% | inactive | inactive | inactive | inactive | inactive | – | –
18 | OCCOCCOCCOCCO | inactive | inactive | inactive | 0.824% and 6.75% | inactive | inactive | inactive | inactive | inactive | – | –
19 | CCOC(=O)[C@H](CCc1ccccc1)N[C@@H](C)C(=O)N1Cc2ccccc2C[C@H]1C(=O)O | inactive | inactive | inactive | -0.607% and -1.19% | inactive | inactive | inactive | inactive | – | – | –

Row | SMILES | Potency [1] | Potency [2] | Potency [3] | max response [4] | Potency [5] | Potency [6] | Potency [7] | Potency [8] | Potency [9] | Potency [4] | Potency [10]
20 | Oc1c(Cl)cc(Cl)c(Cl)c1Cl | inactive | inactive | inactive | – | inactive | inactive | inactive | inactive | inactive | – | –
21 | O=[N+]([O-])c1cccc(Cl)c1 | inactive | inactive | inactive | 7.7% | inactive | inactive | inactive | inactive | inactive | – | –
22 | C=CC(=O)OCCCCCCCC(C)C | inactive | inactive | inactive | 4.58% and 25.2% | inactive | inactive | inactive | inactive | inactive | – | –
23 | CN(C)c1ccc(C(=N)c2ccc(N(C)C)cc2)cc1 | – | – | – | – | inactive | – | inactive | 4.31 µM (active) and 18.8 µM (active) | – | 2.42 µM (active) and 2.97 µM (active) | 5.43 µM (active)
24 | C[C@@H]1O[C@@H](OC[C@H]2O[C@@H](Oc3c(-c4ccc(O)c(O)c4)oc4cc(O)cc(O)c4c3=O)[C@H](O)[C@@H](O)[C@@H]2O)[C@H](O)[C@H](O)[C@H]1O | inactive | inactive | inactive | -1.83% and 0.783% | inactive | inactive | inactive | inactive | inactive | – | –
25 | CN(C)c1cccc(O)c1 | inactive | inactive | inactive | -0.0652% and -21.5% | inactive | inactive | inactive | inactive | inactive | – | –
26 | CC1=C(CC(=O)O)c2cc(F)ccc2/C1=C\c1ccc(S(C)=O)cc1 (stereo unspecified) | inactive | inactive | inactive | 14% and 12.3% | inactive | inactive | inactive | inactive | inactive | – | –
27 | CC1=C(/C=C/C(C)=C/C=C/C(C)=C/CO)C(C)(C)CCC1 | inactive | – | inactive | -27.5% and -20.7% | inactive | inactive | inactive | inactive | inactive | – | inactive
28 | O=C(O)c1cc(-c2ccccc2)nc2ccccc12 | inactive | inactive | inactive | -1.75% and 4.47% | inactive | inactive | inactive | inactive | inactive | – | –
29 | NC(=O)/N=N/C(N)=O | inactive | inactive | inactive | 1.69% and 1.16% | inactive | inactive | inactive | inactive | inactive | – | –
30 | CC1Cc2ccccc2N1NC(=O)c1ccc(Cl)c(S(N)(=O)=O)c1 (stereo unspecified) | inactive | inactive | inactive | 3.11% and -9.79% | inactive | inactive | inactive | inactive | inactive | – | –
31 | CC(C)NCC(O)COc1cccc2ccccc12 (stereo unspecified) | inactive | inactive | inactive | – | inactive | inactive | inactive | – | – | – | –
32 | OCC#CCO | inactive | inactive | inactive | 0.572% and 1.12% | inactive | inactive | inactive | inactive | inactive | – | –
33 | NC(=O)NNc1ccccc1 | inactive | inactive | inactive | 15.8% and 8.69% | inactive | inactive | inactive | inactive | – | – | –
34 | OC[C@@H](O)[C@H](O)[C@H](O)[C@@H](O)CO | inactive | inactive | inactive | 7.24% and 7.63% | inactive | inactive | inactive | inactive | – | – | –
35 | O=C(Oc1ccccc1)c1ccc(O)cc1 | inactive | inactive | inactive | -21.6% and -15.5% | inactive | inactive | inactive | inactive | – | – | –
36 | NCCNCCNCCNCCN | inactive | inactive | inactive | 1.39% and 5.6% | inactive | inactive | inactive | inactive | – | – | –
37 | C=C(C)C(=O)OCCCCCCCCCCCC | inactive | inactive | inactive | 0.0102% and 4.38% | inactive | inactive | inactive | inactive | inactive | – | –
38 | CCOC(=O)C1OC1c1ccccc1 (stereo unspecified) | inactive | inactive | inactive | – | inactive | inactive | inactive | – | – | – | –
